Bioassay records deposited in PubChem BioAssay by National Center for Advancing Translational Sciences (NCATS).
Most compounds without a hit are left out; they make up all but 0.71% or so of the library.
Epigenetic reg = Quantitative High-Throughput Screen for Regulators of Epigenetic Control. murine LDR cells, GFP reporter derepression, 30 h. Potency, µM (top dose mostly 53.9 µM), usual class: activators. 280,000 tested, 0.2% active. AID 1865, 2009; note: nearly all actives have a fitted effect of over 60% in size
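Reporter derepression read as number of fluorescent GFP-positive objects, 20-120 um in size, counted by laser-scanning cytometer. Mouse LDR line with an epigenetically silenced CMV-GFP locus; compound incubation 30 h, 37 C.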
CBFb-RUNX1 inh = qHTS Assay for Compounds Blocking the Interaction Between CBF-beta and RUNX1 for the Treatment of Acute Myeloid Leukemia. AlphaScreen CBFb-His/RUNX1-biotin binding, biochemical. Potency, µM (top dose mostly 59.8 µM), hits mostly inhibitors. 230,000 tested, under 10 active
Target sequence (Q01196 whole entry, looked up): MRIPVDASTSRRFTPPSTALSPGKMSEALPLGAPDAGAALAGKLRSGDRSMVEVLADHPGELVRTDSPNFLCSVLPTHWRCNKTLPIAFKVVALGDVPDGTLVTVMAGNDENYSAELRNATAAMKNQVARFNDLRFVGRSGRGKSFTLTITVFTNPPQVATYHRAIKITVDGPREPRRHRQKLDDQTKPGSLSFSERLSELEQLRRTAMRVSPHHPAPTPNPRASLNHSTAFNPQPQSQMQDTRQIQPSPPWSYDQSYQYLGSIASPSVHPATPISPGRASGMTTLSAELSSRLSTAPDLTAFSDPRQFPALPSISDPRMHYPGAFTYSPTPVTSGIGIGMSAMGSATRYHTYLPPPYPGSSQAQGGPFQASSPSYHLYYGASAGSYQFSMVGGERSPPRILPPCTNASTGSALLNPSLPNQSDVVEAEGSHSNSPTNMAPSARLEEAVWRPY
Target sequence (Q13951 whole entry, looked up): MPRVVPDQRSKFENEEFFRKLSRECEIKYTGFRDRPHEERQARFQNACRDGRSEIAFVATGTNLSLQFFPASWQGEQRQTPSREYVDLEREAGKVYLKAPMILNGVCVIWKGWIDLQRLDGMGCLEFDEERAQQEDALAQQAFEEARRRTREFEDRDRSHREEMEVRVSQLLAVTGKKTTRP
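AlphaScreen binding: CBFb-His and RUNX1-biotin (30 nM each) preincubated 20 min, compound added for 15 min, then nickel and streptavidin beads for 90 min, all at room temperature. Disruption of the interaction by any mechanism counts as activity.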
TexasRed fluor = Total Fluorescence Counterscreen for Inhibitors of the Interaction of Thyroid Hormone Receptor and Steroid Receptor Coregulator 2; 280,000 tested, 0.29% active; TRb/SRC2 Texas Red total fluorescence interference; AID 1479, 2009; Potency, µM (titrated, usually from 106 µM); active = well fitted curve in either direction with a large enough effect; inconclusive = small, poorly fitted or top-dose-only effect
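Human TRβ ligand-binding domain (0.6 uM) and Texas Red SRC2 peptide (20 nM) in Tris buffer with 1 uM T3 and 5% DMSO were incubated with pinned compound for 5 hr at ambient temperature. Total fluorescence was computed as S + 2P (555/632 nm).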
TRb-SRC2 inh = qHTS for Inhibitors of the Interaction of Thyroid Hormone Receptor and Steroid Receptor Coregulator 2; Thyroid hormone receptor beta (Homo sapiens), P10828; TRbeta-SRC2 peptide binding, fluorescence polarization; receptor liganded with 1 µM T3; Potency, µM (doses to about 106 µM), actives largely listed as inhibitors; 280,000 tested, 0.065% active; AID 1469, 2008; note: nearly all actives have a fitted effect of over 50% in size
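Quantitative HTS by FP: 0.6 uM TRb LBD, 20 nM labeled SRC2 20-mer, 1 uM T3, 5% DMSO; 5 hr ambient incubation; % activity per concentration and potencies from concentration series.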
RGS12 GoLoco inh = qHTS Assay for Inhibitors of RGS12 GoLoco Motif Activity (Red Fluorophore); Gai1:RGS12 GoLoco peptide FP, rhodamine, 10 min; 230,000 tested, 0.44% active; Potency, µM (doses to about 61.6 µM), most hits filed as inhibitors; Guanine nucleotide-binding protein G(i) subunit alpha-1 (Homo sapiens), P63096; AID 880, 2007; active = well fitted inhibition curve with a large enough effect, not every such curve was filed as active; inactive = no such curve, though single readings can be large or run the other way; note: nearly all actives have a fitted effect of over 30% in size
C127i cell count = Parental Cell Counter Screen Assay for Epigenetic Modulators: Hit Validation | Potency, µM, usual class: activators | AID 493065, 2011 | shares compounds with Epigenetic reg | mouse c127i parental cells, fluorescent cell count, 30 h | 60 tested, 20% active
HCC4017 tox = HCC4017 Cell Viability Secondary Assay for qHTS Assay for Epigenetic Modulators; shares compounds with Epigenetic reg; HCC4017 NSCLC viability, CellTiter-Glo ATP luminescence, 72 h; Potency, µM (series often up to 46.1 µM), most hits filed as cytotoxic; 45 tested, 30% active; AID 493071, 2011
H358 viab = H358 Cell Viability Secondary Assay for qHTS Assay for Epigenetic Modulators: Round 2 | AID 493074, 2011 | shares compounds with Epigenetic reg | H358 NSCLC viability, ATP luminescence, 72 h | Potency, µM (titrated, usually from 46.1 µM), most hits filed as cytotoxic | 45 tested, 30% active
Of the large screens only hits and unclear results are named; the others gave an inactive call (follow-up assays come after a bar, where shown). Unless noted, calls come from the whole dose curve; as a rule, active = well fitted curve in the direction sought with a large enough effect; inconclusive = small, poorly fitted or top-dose-only effect, or another doubt; inactive = no such curve, though single readings can be large; an effect the other way counts as inactive or inconclusive.

Cc1[nH]c2c(ccc3cccnc32)c1C	none
COc1ccc(NC(=O)c2sc3nc(-c4ccc(OC)cc4)cc(C(F)(F)F)c3c2N)cc1	Epigenetic reg 7.1µM (no result: CBFb-RUNX1 inh, RGS12 GoLoco inh) | C127i cell count 4µM
O=C1C[C@H]2OCC=C3CN4CC[C@@]5(C(=O)O)[C@H](N1)C2[C@H]3C[C@H]45 (some centres undefined)	none (no result: Epigenetic reg, CBFb-RUNX1 inh, TexasRed fluor, TRb-SRC2 inh)
Cc1[nH]c2ccccc2c1C(=O)CN1C(=O)C(=O)N(C2CCCC2)C1=O	none
COc1ccc(NC(=O)c2sc3nc4c(c(-c5ccc(OC)cc5)c3c2N)C(=O)CC(C)(C)C4)cc1	none (no result: CBFb-RUNX1 inh, RGS12 GoLoco inh)
CN(c1ccccc1)S(=O)(=O)c1nnc(NC(=O)c2ccccc2)s1	Epigenetic reg 7.1µM (no result: CBFb-RUNX1 inh, RGS12 GoLoco inh) | C127i cell count inactive | HCC4017 tox inactive | H358 viab inactive
CC(=O)[C@H](CC(C)C)NC(=O)[C@@H](CC(C)C)NC(=O)[C@H](CC(C)C)NC(=O)OCc1ccccc1	Epigenetic reg 5µM | C127i cell count inactive
N=c1n(CC(=O)c2ccc([N+](=O)[O-])cc2)c2ccccc2n1Cc1ccccc1Cl	Epigenetic reg inconclusive | C127i cell count inactive | HCC4017 tox 12.5µM | H358 viab inconclusive
CCCCCCn1c(=O)[nH]c2nc3cc(N)c(C)cc3nc2c1=O	none
COc1ccccc1OCC(=O)N/N=C/C=C/c1ccc([N+](=O)[O-])o1	Epigenetic reg 10µM | C127i cell count inactive | HCC4017 tox inconclusive | H358 viab 14µM
Cc1cc2ccccc2c(=O)n1CC(=O)NCCC1=CCCCC1	none
N#CC1=C(N)OC2=C(CN(Cc3ccccc3)C/C2=C\c2cccnc2)C1c1cccnc1 (centres undefined)	TexasRed fluor inconclusive, TRb-SRC2 inh inconclusive
CC(=O)NC(CC(C)C)C(=O)NC(Cc1ccccc1)C(N)=O (centres undefined)	none
O=C(CSc1cccc[n+]1[O-])c1ccccc1Br	Epigenetic reg 3.5µM | C127i cell count inactive | HCC4017 tox inactive | H358 viab inactive
CCOC(=O)c1cc2c(=O)n3ccccc3nc2n(Cc2ccco2)c1=NC(=O)c1ccc(Br)cc1	Epigenetic reg inconclusive (no result: CBFb-RUNX1 inh, RGS12 GoLoco inh) | C127i cell count 28µM
O=C(Nc1ccc(Br)cc1)c1cccc(C(=O)Nc2ccc(Br)cc2)c1	none (no result: CBFb-RUNX1 inh, RGS12 GoLoco inh)
OC(COCc1ccccc1)Cn1cnc2ccccc21 (centres undefined)	none
Cc1cccc(C)c1NC(=O)c1oc2c(c1C)-c1nn(Cc3ccccc3)cc1CC2	none (no result: CBFb-RUNX1 inh, RGS12 GoLoco inh)
CCn1c2ccc(OC)cc2c2nc3ccccc3nc21	none
COc1ccc(Nc2nc3c(S(=O)(=O)c4ccccc4)nnn3c3ccc(Cl)cc23)cc1	Epigenetic reg inconclusive (no result: CBFb-RUNX1 inh, RGS12 GoLoco inh) | C127i cell count inactive
NC(=S)N/N=C/c1ncc(C(F)(F)F)cc1Cl	Epigenetic reg 4µM, CBFb-RUNX1 inh inconclusive | C127i cell count inactive | HCC4017 tox inconclusive | H358 viab inconclusive
CC(C)c1nc2ccc(C(=O)NCCCN3CCN(c4ccccc4)CC3)cc2o1	none (no result: CBFb-RUNX1 inh, RGS12 GoLoco inh)
O=C(NCc1ccccc1Cl)c1nnc(Cc2ccc(Cl)cc2)o1	none (no result: CBFb-RUNX1 inh, RGS12 GoLoco inh)
COc1cccc(/C=N/Nc2nc(Nc3ccccc3)nc(-n3nc(C)cc3C)n2)c1O	Epigenetic reg 2.51µM, CBFb-RUNX1 inh inconclusive | C127i cell count inactive | HCC4017 tox 2.5µM | H358 viab 4.45µM
COc1ccc(Nc2cc(C)c3cc(NC(=O)COc4cccc(C)c4)ccc3n2)cc1	none (no result: CBFb-RUNX1 inh, RGS12 GoLoco inh)
